Bioassay records from PubChem BioAssay.
GPR151 ag = activators of human GPR151, primary screen, cell-based, PathHunter beta-arrestin, luminescence; G-protein coupled receptor 151 (Homo sapiens), Q8TDV0; PathHunter beta-arrestin GPR151 cells; hit rate 1% among 650,000; activation, % at 11.2 µM; in the data active means activation above about 4.9%;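 further: 0% = median of compound wells and 100% = cells with positive control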
MITF primary = MITF inhibitors, primary screen, biochemical, AlphaScreen, human; Microphthalmia-associated transcription factor (Homo sapiens), O75030; AlphaScreen MITF homodimerization, bead proximity signal; inhibition, % at 2.6 µM; hit rate 0.91% among 650,000; in the data active means inhibition above about 50%;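 further: 0% = vehicle wells with protein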
Target sequence (O75030 whole entry, looked up): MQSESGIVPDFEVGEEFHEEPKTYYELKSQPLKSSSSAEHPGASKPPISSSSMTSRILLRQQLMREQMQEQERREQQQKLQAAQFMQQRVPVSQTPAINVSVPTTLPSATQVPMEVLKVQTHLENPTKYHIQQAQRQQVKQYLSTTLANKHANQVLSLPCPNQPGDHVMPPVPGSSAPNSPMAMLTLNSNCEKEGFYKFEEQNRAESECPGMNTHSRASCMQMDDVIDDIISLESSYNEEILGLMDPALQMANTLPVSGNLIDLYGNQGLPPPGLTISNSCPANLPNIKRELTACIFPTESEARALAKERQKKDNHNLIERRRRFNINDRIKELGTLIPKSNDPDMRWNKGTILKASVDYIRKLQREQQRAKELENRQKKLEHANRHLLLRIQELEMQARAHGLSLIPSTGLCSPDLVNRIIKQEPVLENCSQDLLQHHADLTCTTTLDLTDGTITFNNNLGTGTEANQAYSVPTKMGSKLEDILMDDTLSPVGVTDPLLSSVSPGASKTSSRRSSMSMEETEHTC
TEAD-YAP inh = TEAD-YAP interaction inhibition, primary screen, TEAD-YAP interaction inhibitor project, luminescence, HEK-TIYL cells. AID 1259422, 2018. TEAD-Gal4/YAP UAS-luciferase luminescence. inhibition, % at 9.12 µM. hit rate 1.4% among 640,000; in the data active means inhibition above about 32%;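 further: 0% = median of test compound wells and 100% = reference inhibitor wells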
FBW7 activator = FBW7 E3 ligase activators, primary screen, biochemical, AlphaScreen, human; AlphaScreen FBW7–phospho-cyclin E peptide binding, activator screen; normalized activity (activation), % at 26.1 µM; hit rate 0.13% among 650,000; AID 1259310, 2017; in the data active means normalized activity above about 1.9%;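 further: purified mutant Fbw7 with reduced substrate affinity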
MITF inh conf = MITF inhibitors, retest of hits, confirmation, biochemical, AlphaScreen, triplicate | shares compounds with MITF primary | AlphaScreen MITF homodimerization, biotin/His-MITF beads | inhibition, % at 2.6 µM | hit rate 16% among 4,700 | AID 1259372, 2018;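 active means inhibition above a cutoff derived from the DMSO control wells, cut at about 28% in these data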;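 further: 0% = MITF dimer wells with DMSO only; inhibitors lower the bead chemiluminescence by keeping MITF from dimerizing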
AS interf DR = AlphaScreen optical interference compounds, dose response, counter-screen, biochemical, HTS | AID 1259373, 2018 | hit rate 6% among 480 | shares compounds with MITF primary | IC50, µM | AlphaScreen optical interference counterscreen, cell-free; call rule not given here
AlphaScreen intf2 = AlphaScreen optical interference compounds, counter-screen for MITF inhibitor project, biochemical, triplicate | shares compounds with MITF primary | LysRS AlphaScreen counterscreen, signal interference | inhibition, % at 2.6 µM | hit rate 7.6% among 4,700 | AID 1259376, 2018;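 active means inhibition above a cutoff derived from the DMSO control wells, cut at about 30% in these data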
Active calls of the source: *; . = no result shown. Only some compounds are listed: those with a hit (about 3.5% of all), similar ones and a draw of the others.

SMILES | GPR151 ag | MITF primary | TEAD-YAP inh | FBW7 activator | MITF inh conf | AlphaScreen intf2 | others
N#C/C(=C\c1c(F)cccc1F)C(=O)N1CCCC1 | 2 | 2 | 4 | 0 | . | .
CCN1CCN(CCCOc2cc(C)c(Cl)cc2C)CC1 | -1 | 64* | 2 | 0 | 3 | 11
CC(c1ccc([N+](=O)[O-])cc1)c1nc(-c2ccncc2)no1 (stereo not given) | -1 | 13 | -3 | 0 | . | .
COc1ccc(CN2CCN(Cc3ccc(C)cc3)CC2)c(OC)c1 | -1 | 79* | -15 | -1 | 0 | 9
CCN1C(=O)/C(=C/c2ccco2)S/C1=N/S(=O)(=O)c1ccc(C)cc1 | 0 | 53* | -4 | 0 | 10 | 5
Cc1ccc(C)c(OCCOCCN2CC(C)OC(C)C2)c1C (stereo not given) | 0 | 52* | 2 | 0 | -6 | -4
COc1ccc(CN2CCC(N3CC(C)OC(C)C3)CC2)cc1OC (stereo not given) | 0 | 63* | 1 | 0 | -7 | 1
COc1ccc(CN(C)CCc2ccccn2)cc1OC | -2 | 77* | -2 | 0 | 0 | 2
O=C(Nc1ccc(N2CCOCC2)cc1)c1ccnc(N2CCC(N3CCOCC3)CC2)c1 | 1 | 6 | 8 | 0 | . | .
CCC12c3ccccc3C(c3ccccc31)C1C(=O)NC(=O)C12 (stereo not given) | 3 | 71* | -1 | 0 | 63* | -31 | AS interf DR=>6.5
Cc1nnc2c(Nc3ccc(C(C)C)cc3)nc3ccccc3n12 | 4 | 3 | 3 | 0 | . | .
CCOc1cccc(N2C(=O)CC(N3CCN(c4ccccn4)CC3)C2=O)c1 (stereo not given) | 0 | -11 | 5 | 0 | . | .
O=S(=O)(c1ccc(C(F)(F)F)cc1)N1CCC(c2nc3ccccc3[nH]2)CC1 | 0 | -5 | 4 | 1 | . | .
O=C(NC1CCN(S(=O)(=O)c2ccccc2C(F)(F)F)CC1)c1ccco1 | 0 | 77* | 1 | 0 | 7 | 10
N#C/C(=C\c1ccc2c(c1)OCO2)C(=O)Nc1cccc2c1C(=O)NC2=O | 0 | -5 | 5 | 0 | . | .
CCOC(=O)c1oc(-c2ccc(F)cc2)nc1C | 5 | 67* | -6 | 0 | 14 | 17
CC(C)c1ccc(-c2cc(C(=O)Nc3ccc(Cl)cc3)c3ccccc3n2)cc1 | 0 | 10 | -10 | 1 | . | .
Cc1nnc(C)n1/N=C\c1cccc2ccccc12 | 1 | 66* | 2 | 0 | -13 | -4
CN(C)CCCN(CCCN(C)C)Cc1ccc(C(F)(F)F)cc1 | 0 | 54* | -2 | 0 | -9 | 0
CCN(CC)C(=O)C(C)NC(=O)C12CC3CC(CC(C3)C1)C2 (stereo not given) | 1 | -13 | -2 | 0 | . | .
O=C1CSc2ccc(S(=O)(=O)N3CCCC3)cc2N1 | 0 | 116* | 2 | 0 | 10 | 9
COCCSc1nnc(-c2cnccn2)n1C | 0 | 75* | 4 | 0 | 9 | 20
CCCCNC(=O)CCCCCn1nnc2ccccc2c1=O | 0 | 73* | -5 | 0 | 0 | -1
CCOC(=O)c1cnc(-n2[nH]c(C)c(CCO)c2=O)[nH]c1=O | -1 | 86* | -4 | 0 | 13 | 65*
CCC(Nc1ccc(Br)cc1)C(=O)N/N=C/c1cc(OC)ccc1O (stereo not given) | 1 | 4 | 22 | 0 | . | .
SMILES | GPR151 ag | MITF primary | TEAD-YAP inh | FBW7 activator | MITF inh conf | AlphaScreen intf2 | others
Cc1ccc(C(C)C)cc1OCCCCn1ccnc1 | 2 | 53* | 1 | 0 | 8 | 8
CC12CC3CC(C1)CC(C(=O)Nc1nn[nH]n1)(C3)C2 | -1 | -1 | 8 | 0 | . | .
COc1cccc(CN2CCN(Cc3ccccn3)CC2)c1OC | 0 | 64* | -8 | 0 | -4 | 13
O=C(NCCn1ccc2ccccc21)c1ccc(-n2cc(NC(=O)c3ccoc3)cn2)cc1 | 0 | 8 | -8 | 0 | . | .
O=C1c2ccc([N+](=O)[O-])cc2C(=O)N1c1cc(Br)c(O)c(Br)c1 | 0 | 69* | 6 | 0 | 75* | -30 | AS interf DR=>6.5
COCCNCCOc1ccccc1C(C)C | 1 | 58* | 4 | 0 | 17 | 42*
CCOC(=O)C1CCCN(Cc2ccc(O)c3ncccc23)C1 (stereo not given) | 1 | 78* | 8 | -2 | 82* | 100*
CC(=O)N1CCN(Cc2ccccc2[N+](=O)[O-])CC1 | 0 | -14 | 1 | 0 | . | .
CCN(CC)CCN=Cc1c(O)n(-c2ccccc2Cl)c(=O)c2ccccc12 | 0 | 8 | -3 | 0 | . | .
c1cn(-c2ccc(Nc3nc4ncnc(NCCN5CCOCC5)c4[nH]3)cc2)cn1 | 1 | 88* | -6 | 0 | 6 | 20
Cc1nc(C)n(-c2ccc(Nc3cc(-n4cc(N(c5cccnc5)c5cccnc5)cn4)ccn3)cc2)n1 | -1 | 51* | -1 | 1 | 52* | 0 | AS interf DR=>6.5
c1ccc2[nH]c(CNc3ccnc(N4CCN(Cc5ccc6c(c5)OCO6)CC4)n3)nc2c1 | 3 | 14 | -7 | 0 | . | .
CC1(C)CC(=O)C2=C(C1)NC(=O)CC2c1ccc(F)cc1 (stereo not given) | 1 | 2 | -4 | 0 | . | .
Cc1occc1C(=O)NCc1cccc(Cl)c1 | -1 | 6 | 2 | 0 | . | .
Cc1ccccc1S(=O)(=O)NNC(=O)C(=O)NNc1ccccn1 | 1 | 54* | -1 | 0 | 47* | 75*
Cc1ccc[n+](C(C)C(=O)c2ccccc2)c1 (stereo not given) | 0 | 10 | 1 | 0 | . | .
O=C(Nc1ccccc1-c1ccccc1)C1CCCN1C(=O)Nc1ccccc1 (stereo not given) | 1 | 79* | 7 | 0 | 12 | 16
COC(=O)c1cc(S(=O)(=O)N2CCc3ccccc32)cn1C | 3 | 15 | 0 | 0 | . | .
CCOC(=O)C1CCCN(CCc2ccccc2)C1 (stereo not given) | 2 | 59* | 5 | 0 | -11 | -5
Cc1nc(C)c(C(=O)Nc2ccc(C(N)=O)cc2)o1 | 0 | 2 | -10 | 0 | . | .
COCCCN1C(=O)c2[nH]nc(-c3ccccc3O)c2C1c1cccc(O)c1 (stereo not given) | 0 | 11 | 3 | 0 | . | .
Cc1cc(C)cc(OCC(=O)N2N=C(c3ccncc3)CC2(O)C(F)(F)F)c1 (stereo not given) | 4 | 10 | -1 | 0 | . | .
CSc1nnc(CN2CCSCC2)n1C | -1 | 64* | 4 | 0 | -3 | -5
c1ccc2cc(CN3CCN(Cc4c[nH]c5ccccc45)CC3)ccc2c1 | -1 | 15 | 11 | 0 | . | .
CCC(C)NCCOCCOc1ccc(Cl)c(Cl)c1 (stereo not given) | 1 | 66* | -6 | 0 | -3 | -5
Brc1c(OCCN2CCNCC2)ccc2ccccc12 | -3 | 64* | -11 | 0 | 33* | 17 | AS interf DR=>6.5
CC12C=CC(C)(O1)C1C(=O)N(c3ccccc3)C(=O)C12 (stereo not given) | 1 | -7 | 0 | 0 | . | .
